Bioassay records (PubChem BioAssay)
TDP1 cell CPT: qHTS for Inhibitors of human tyrosyl-DNA phosphodiesterase 1 (TDP1): qHTS in cells in presence of CPT. Potency, µM (doses to about 46.2 µM), for inactives: at the top dose activity change, negative = growth inhibition, actives largely listed as inhibitors. chicken DT40 Tdp1-/-;hTDP1 cells + 20 nM CPT, ATP luminescence, 48 h. 420,000 tested, 12% active; also: potency is read from the fitted curve at half-maximal effect; % is scaled to controls: 0 for no effect and ±100 for the full control effect; nearly all actives have a fitted effect of over 55% in size
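Chicken DT40 Tdp1-/- cells stably complemented with human TDP1 were seeded at 400 cells/well in medium containing 20 nM camptothecin, exposed to pin-transferred compounds, and grown at 37 °C for at least 48 hr. Viability was read as ATP luminescence.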
TDP1 cell noCPT: qHTS for Inhibitors of human tyrosyl-DNA phosphodiesterase 1 (TDP1): qHTS in cells in absence of CPT. DT40 Tdp1-/- hTDP1 cells, no CPT, ATP luminescence, 48 h. Potency, µM (top dose mostly 46.2 µM), for inactives: at the highest dose activity change, negative = growth inhibition, actives largely listed as inhibitors. 420,000 tested, 15% active; also: potency is read from the fitted curve at half-maximal effect; % is scaled to controls: 0 for no effect and ±100 for the full control effect; nearly all actives have a fitted effect of over 55% in size
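Camptothecin absent (DMSO only). Human TDP1-complemented DT40 knockout cells, 400 cells/well, 37 °C for minimum 48 hr; ATP measured via CellTiter-Glo, 30 min dark incubation, luminescence.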
IL-1B inflam inh: qHTS for Inhibitors of Inflammasome Signaling: IL-1-beta AlphaLISA Primary Screen. THP-1 LPS/ATP IL-1B secretion, AlphaLISA, 16 h; active compounds read low. activity change, % at 57.5 µM. 360,000 tested, 4.7% active. AID 743279, 2014; in the data active = activity change below about -50%; inconclusive = mostly about -30% to -49%; also: % is scaled to controls: 0 for no effect and ±100 for the full control effect
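Secreted IL-1B measured by AlphaLISA bead assay after 16 h compound exposure of THP-1 cells; compounds (final up to 57.5 uM) added 1 h before LPS (250 ng/mL) and ATP (1.25 mM) stimulation; lower signal means less secretion.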
DRD3 antagonist: qHTS of D3 Dopamine Receptor Antagonist: qHTS. max response, negative = inhibition, %. 360,000 tested, 2.5% active. D3R cells, DiscoveRx beta-arrestin luminescence, antagonist mode; active compounds read low. D(3) dopamine receptor (Homo sapiens), P35462. AID 652054, 2013; in the data active = max response below about -50%; inconclusive = no clear call, values can overlap the other calls; also: % is scaled to controls: 0 for no effect and ±100 for the full control effect
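Cells expressing the human receptor were seeded at 1500 cells/well, incubated overnight at 37 degrees C in 5% CO2, then exposed to library compounds with dopamine controls for 90 minutes at 37 degrees C before luminescent detection.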
ClpP mod: qHTS Assay for Activators of ClpP. ATP-dependent Clp protease proteolytic subunit (Bacillus subtilis (strain 168)), P80244. purified B. subtilis ClpP, FRET peptide cleavage, 20 min. Potency, µM (top dose mostly 57.5 µM), for the others: top-dose activity change, negative = active. 340,000 tested, 1.9% active. AID 651965, 2013; active = well fitted falling curve with a large enough effect; inconclusive = small, poorly fitted or top-dose-only effect; inactive = no such curve, though single readings can be large or run the other way; also: potency is read from the fitted curve at half-maximal effect; the source files actives as falling curves though it sought activators and does not explain the sign; nearly all actives have a fitted effect of over 65% in size
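FRET quenching reversal measured ClpP activation: 10 microg/mL B. subtilis ClpP at pH 8 with the FRET-FV decapeptide, read at 430 nm after 320 nm excitation. The 20-min minus 0-min signal was scaled between DMSO/no-enzyme wells and ADEP (5.8 microM final).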
DRD3 agonist: qHTS of D3 Dopamine Receptor Agonist: qHTS; D(3) dopamine receptor (Homo sapiens), P35462; D3R DiscoveRx beta-arrestin cells, luminescence, 90 min; max activation, %; 410,000 tested, 0.58% active; AID 652048, 2013; in the data active = max activation above about 30%; also: 0% is about no effect
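Agonist-mode cell screen: cells plated at 1500/well and incubated overnight at 37 °C, then exposed to library compounds for 90 min at 37 °C. Detection reagent was added for 30–60 min at room temperature, and luminescence was read.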
* marks the source's active call; other numbers are inactive results; ? = inconclusive; . = no result shown. Rows were chosen to be rich in hits. Some 21% of all compounds tested hit in one or more screens of this group. Unless noted, calls follow the shape of the dose curve; as a rule, active = well fitted inhibition curve with a large enough effect; inconclusive = small, poorly fitted or top-dose-only effect; inactive = flat fitted curve, though single readings scatter.

SMILES	TDP1 cell CPT	TDP1 cell noCPT	IL-1B inflam inh	DRD3 antagonist	ClpP mod	DRD3 agonist
CC[N+](C)(C)c1ccc(/C=C/c2ccnc3ccccc23)cc1	0.0794µM*	0.112µM*	.	.	-1.1%	.
COCCCn1c(C2CCCCC2)nc2oc3cc(OC)ccc3c(=O)c2c1=O	?	20.6µM*	3.8	-8.4	-2.3%	15.3
CC(=O)Nc1ccc(NC(=O)[C@@H](NC(=O)c2ccccc2F)C(C)C)cc1	-9.2%	-16.4%	36.0	6.2	.	4.9
COc1cc(Nc2c3c(nc4ccccc24)CCCC3)cc(OC)c1OC	?	?	?	-27.1	.	-7.7
CCc1cc(Cn2nc(-c3ccccc3)cc2C(=O)NCCOC)on1	-3.5%	-6.5%	-3.1	-8.3	-0.4%	3.5
CCCCCCCC(=O)Oc1ccc(C(=O)Nc2cc(C)on2)cc1	5.5%	5.9%	41.6	-19.8	.	-0.9
C=CCn1c(SCc2ccc(F)cc2)nnc1-c1sc2nc(C)cc(C)c2c1N	-22.7%	-20.6%	45.5	0.0	.	-3.4
COc1cccc(CN(C)C(=O)c2ccc(NS(=O)(=O)c3ccc4[nH]c(=O)[nH]c4c3)cc2)c1OC	5.4%	7.2%	-14.9	-17.3	1.5%	-12.0
O=S(=O)(NCCc1csc2nc(-c3ccc(Cl)cc3)nn12)c1cccs1	18.4µM*	14.6µM*	.	.	-0.1%	-10.1
CCCN1C(=O)/C(=C/c2ccc(OCC(=O)OCC)cc2)NC1=S	-91.3%	2.6%	10.1	-15.0	-0.9%	-10.1
COc1ccc(CCNC(=O)C2CCC(=O)N(CCc3ccc(OC)cc3)C2)cc1 (configuration not stated)	4.3%	11.3%	9.1	-1.8	-1.1%	-3.0
CCOc1ccccc1C(=O)N1CC(=O)Nc2ccc(C)cc2C1c1ccccc1 (configuration not stated)	?	23.1µM*	.	.	2.2%	0.7
O=C(Nc1nc(-c2ccc(Br)cc2)cs1)c1cccnc1	-2.3%	6.3%	-15.6	6.4	.	3.7
COc1ccc(-c2sc3cc(OC)ccc3c2-c2ccc(OCCN3CCCCC3)cc2)cc1	4.61µM*	5.8µM*	?	-17.7	4.8%	-8.2
CCc1ccc(Nc2sc(C(=O)c3ccc(F)cc3)c(N)c2S(=O)(=O)c2ccccc2)cc1	?	?	.	.	-7.6%	7.6
Cc1nn(-c2ccccc2)c(Cl)c1C(=O)NNC(=O)c1ccncc1	-4.1%	-2.5%	12.9	1.7	0.4%	0.0
CCOc1ccc(NC(=O)CC2C(=O)N(c3ccc(F)cc3)C(=O)N2Cc2ccc(OC)c(OC)c2)cc1 (configuration not stated)	-24.6%	?	.	.	0.7%	5.8
CCCc1nc2oc3cc(OC)ccc3c(=O)c2c(=O)n1CCc1ccccc1	20.6µM*	23.1µM*	-11.3	-0.4	0.3%	0.1
COc1ccccc1NC(c1cccnc1)c1ccc2cccnc2c1O (configuration not stated)	?	?	-24.9	?	-0.9%	0.2
Cc1sc(NC(=O)c2cccc([N+](=O)[O-])c2)c(C(N)=O)c1-c1ccc(C(C)(C)C)cc1	?	20.6µM*	-17.3	1.7	2.0%	2.1
Nc1nc(N)nc(-c2ccc([N+](=O)[O-])o2)n1	?	23.1µM*	-11.6	16.2	.	12.7
COc1cc(/C=N/Nc2nc(-c3ccc(S(=O)(=O)N(C)C)cc3)cs2)ccc1O	8.2µM*	7.31µM*	-90.9*	48.0	-4.1%	26.9
COc1ccccc1C(=O)NC(=O)COC(=O)c1ncc(Cl)c(Cl)c1Cl	?	-5.0%	10.5	2.4	-0.4%	1.7
CCOC(=O)c1c(NC(=O)C[n+]2ccc(Cc3ccccc3)cc2)sc(C)c1C	11.6µM*	6.51µM*	-73.5*	?	.	-16.5
Cc1ccc(S(=O)(=O)CCC(=O)Nc2nc3c(s2)CCCC3)cc1	?	29.1µM*	28.2	-15.5	1.5%	0.6
SMILES	TDP1 cell CPT	TDP1 cell noCPT	IL-1B inflam inh	DRD3 antagonist	ClpP mod	DRD3 agonist
COc1ccccc1NC(C)C(=O)c1c[nH]c2ccccc12 (configuration not stated)	11.2µM*	?	.	.	0.2%	.
COc1ccccc1NC(=O)c1ccc(Cl)c(S(=O)(=O)NCc2ccco2)c1	?	-25.1%	-3.9	-2.9	-0.3%	2.2
OC1CCCN(Cc2c3ccccc3cc3ccccc23)C1 (configuration not stated)	-15.6%	?	-17.0	17.0	20µM*	-1.3
O=C(O)CCCCCNS(=O)(=O)c1ccc(Cl)cc1	-5.7%	-4.1%	17.7	-25.5	0.9%	-16.6
c1ccc(Sc2ccccn2)cc1	4.6%	1.9%	1.2	-12.3	.	-11.4
CCN1CCN(c2ccc(S(=O)(=O)N3CCOCC3)cc2NC(=O)c2ccc(Cl)cc2Cl)CC1	?	20.6µM*	-17.3	11.2	.	-0.1
CN(C)C(=O)CCC(=O)N1CCCC(C(=O)c2ccc(C(F)(F)F)cc2)C1 (configuration not stated)	?	25.9µM*	0.1	-2.6	.	4.1
O=C1C(Cc2ccccc2)Nc2ncnc(N3CCCCC3)c2N1Cc1ccccc1 (configuration not stated)	?	?	-10.6	-9.4	-5.6%	-8.7
CCn1c(=O)c(=O)n(CC)c2cc(N3CCCCC3)c(NC(=O)c3ccc(OC)c(OC)c3)cc21	13µM*	9.2µM*	.	.	?	-6.1
O=[N+]([O-])c1cccnc1N1CCC(c2cc(-c3ccc(Cl)cc3Cl)n[nH]2)CC1	18.4µM*	20.6µM*	0.0	?	-3.2%	-1.3
CN(C)c1cc2c(cc1NC(=O)c1ccc(F)cc1)n(C)c(=O)n2C	?	23.1µM*	.	.	4.5%	14.5
CCOC(=O)c1cc(OC(=O)c2ccc(OC)c(OC)c2)n(-c2ccccc2)n1	.	.	.	.	-2.8%	7.1
CCOC(=O)C1CCCN(C(=O)c2ccc(Cn3c(=S)[nH]c4cc(C(=O)OC)ccc4c3=O)cc2)C1 (configuration not stated)	?	25.9µM*	-1.6	-19.2	-1.0%	-0.9
COc1cc(C(F)(F)F)ccc1C(=O)NCCc1ccco1	0.4%	5.9%	?	-1.6	-2.8%	1.9
Cc1ccccc1C(=O)N/N=C1\SCC(=O)N1Cc1ccco1	5.6%	-4.6%	26.8	13.2	.	6.2
